Source: PubChem BioAssay (NMMLSC)
RPL19A TOR yeast – modulators of TOR pathway RPL19A-GFP in S. cerevisiae | AID 2025 | S. cerevisiae RPL19A-GFP strain, flow cytometry, 3 h; hits give low values | percent response vs DMSO, % at 10 µM | hit rate 0.3% among 330,000;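 active means percent response vs DMSO below 50%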;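 further: median channel GFP fluorescence of the barcoded RPL19A-GFP strain; ratio of sample median GFP to plate DMSO average so 100% = DMSO; lower means less RPL19A-GFP as with rapamycin TOR inhibition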
AGP1-GFP MLPCN – yeast TOR pathway AGP1-GFP modulation; GFP response vs DMSO, % at 10 µM; S. cerevisiae AGP1-GFP multiplex flow cytometry, 3 h; GFP as percent of DMSO wells; hit rate 0.02% among 320,000;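 active means GFP response relative to DMSO above a set limit, near screen average plus 3 SD, cut at about 150% in these data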;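 further: median GFP channel fluorescence of the gated AGP1 strain per well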
CIT2 TOR yeast – yeast TOR pathway CIT2-GFP modulation; GFP response vs DMSO, % at 10 µM; hit rate 0.065% among 320,000; S. cerevisiae CIT2-GFP strain, flow cytometry, 3 h; 100 means same as DMSO wells; AID 2029;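 active means GFP response relative to DMSO above a set limit, near the screen mean plus 3 SD, cut at about 150% in these data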;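 further: ratio of well median GFP fluorescence to mean of DMSO wells on the plate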
MEP2-GFP yeast – modulators of TOR pathway MEP2-GFP in S. cerevisiae; S. cerevisiae MEP2-GFP strain, flow cytometry GFP, 3 h; 100% = DMSO control level; GFP response vs DMSO, % at 10 µM; hit rate 0.51% among 330,000;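 active means GFP response versus DMSO above a set limit, roughly screen mean plus 3 SD, cut at about 180% in these data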;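 further: median GFP fluorescence of the barcode-gated MEP2-GFP cells per well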
LAP4 TOR yeast – yeast TOR pathway LAP4-GFP modulation | S. cerevisiae LAP4-GFP multiplex, flow cytometry GFP, 3 h; median GFP as percent of DMSO wells | GFP response vs DMSO, % at 10 µM | hit rate 0.34% among 320,000 | AID 2023;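 active means GFP response vs DMSO above a set limit, about the screen mean plus 3 SD, cut at about 150% in these data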
LAP4-GFP pick2 – yeast LAP4-GFP modulation, second cherry pick. shares compounds with LAP4 TOR yeast. S. cerevisiae LAP4-GFP strain, flow cytometry GFP, 3 h. GFP response vs DMSO, % at 10 µM. hit rate 20% among 590. AID 2621;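 active means GFP signal as percent of the solvent control above about 150%, meaning raised reporter expression, limit read from the data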;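 further: ratio of well median GFP fluorescence to plate DMSO mean so 100% = DMSO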
MEP2-GFP pick2 – second confirmation of modulators of TOR reporter MEP2-GFP in yeast; shares compounds with LAP4 TOR yeast; S. cerevisiae MEP2-GFP strain, flow cytometry GFP, 3 h; GFP response vs DMSO, % at 10 µM; hit rate 10% among 590; AID 2622;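 active means GFP signal above 150% of the solvent control wells, that is a rise of more than half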;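 further: median channel GFP fluorescence of all gated yeast cells per well; ratio of median GFP to plate DMSO average so 100% = DMSO level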
RPL19A-GFP pick2 – second confirmation of modulators of TOR reporter RPL19A-GFP in yeast | S. cerevisiae RPL19A-GFP strain, flow cytometry GFP, 3 h; hits give low values; 100% means same as DMSO wells | shares compounds with LAP4 TOR yeast | GFP response vs DMSO, % at 10 µM | hit rate 3% among 590;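 active means under 65% GFP response relative to DMSO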;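 further: median GFP channel fluorescence per well over the all cells gate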
CIT2 GFP CP2 – second confirmation of modulators of TOR reporter CIT2-GFP in yeast; S. cerevisiae CIT2-GFP strain, flow cytometry GFP, 3 h; DMSO control wells read 100%; hit rate 8% among 590; GFP response vs DMSO, % at 10 µM; shares compounds with LAP4 TOR yeast;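 active means GFP response vs DMSO above about 150%, limit read from the data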;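 further: median green fluorescence per well over all gated yeast cells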
AGP1-GFP pick2 – reconfirmed modulator of AGP1-GFP TOR reporter in yeast | S. cerevisiae AGP1-GFP strain, flow cytometry GFP, 3 h | AID 2643 | shares compounds with LAP4 TOR yeast | 590 tested, under 10 active | percent response vs DMSO, % at 10 µM;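 active means over 150 percent of DMSO response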;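 further: median GFP channel fluorescence over all cells without mother daughter split; sample median GFP divided by mean DMSO control so 100% equals DMSO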
s288c autofluor – yeast s288c autofluorescence artifact, counter-screen | shares compounds with LAP4 TOR yeast | S. cerevisiae s288c, 520 nm autofluorescence, flow cytometry, 3 h; hits give high values; zero means same as solvent-only cells | fluorescence change (kMESF span) at 33 µM | 610 tested, under 10 active;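 active means fluorescence span over the dose series, or activity score, above about 33, limit read from the data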
Starred values were filed as active, the others as inactive; ? = inconclusive; . = no result given; [ ] = another dose, or the depositor's remark. Hits are enriched below; roughly 0.92% of the tested compounds scored in any of these assays.

SMILES	RPL19A TOR yeast	AGP1-GFP MLPCN	CIT2 TOR yeast	MEP2-GFP yeast	LAP4 TOR yeast	LAP4-GFP pick2	MEP2-GFP pick2	RPL19A-GFP pick2	CIT2 GFP CP2	AGP1-GFP pick2	others
Oc1ccc(/C=N/Nc2ncc(Cl)cc2Cl)cc1	104	102	109	108	94	.	.	.	.	.
Cc1ccc(/C=C2\SC(=S)N(Cc3ccccc3)C2=O)o1	97	86	95	107	156*	152*	123	106	120	99	s288c autofluor=1.3
CCCCC(=O)NC(=S)NNC(=O)CCc1ccccc1	101	102	109	109	150*	139	105	104	123	97	s288c autofluor=0.4
Cc1ccc2[nH]cc(/C=C/c3cc[n+](C)cc3)c2c1	115	105	147	217*	151*	.	.	.	.	.	s288c autofluor=5.4
O=C(NC(=S)Nc1ccc2oc(=O)ccc2c1)c1cccc(Cl)c1	55	23	106	139	87	97	103	102	101	102	s288c autofluor=0.2
O=C(/C=C/c1ccccn1)c1cc(Br)ccc1O	69	67	57	80	212*	.	.	.	.	.	s288c autofluor=1.1
COc1cc(NC(=O)c2ccc(C)cc2)ccc1NC(=O)c1cc2ccccc2o1	92	34	76	168	84	.	.	.	.	.	s288c autofluor=0.1
COc1ccc(-c2cn(Cc3ccc4ccccc4c3)nn2)cc1	86	78	90	79	128	.	.	.	.	.
O=C1c2ccccc2C(=O)C2OC12 (stereo unspecified)	79	98	88	132	163*	.	.	.	.	.	s288c autofluor=2.1
CC(=O)NCC1=C(NC(C)=O)C2CC1C(C)(C)C2C (stereo unspecified)	27*[may fluoresce violet]	?	?	600*[may fluoresce violet]	67	.	.	.	.	.
CCC(C)/C(C)=N/NC(=O)c1ccc(COc2ccc(Cl)c(C)c2)cc1 (stereo unspecified)	85	99	64	135	206*	142	175*	107	127	115	s288c autofluor=1.9
CCC(Oc1ccccc1)C(=O)Nc1cc(Cl)ccc1-n1cncn1 (stereo unspecified)	96	106	92	105	108	.	.	.	.	.
O=C(CCN1CCN(Cc2ccccc2)CC1)Nc1cccc(Br)c1	96	105	101	100	.	.	.	.	.	.
COc1cc(/C=C/C(=O)OCC(=O)NC2CC2)cc(S(=O)(=O)N2CCc3ccccc32)c1OC	102	100	118	102	103	.	.	.	.	.
O=C(c1ccc(Cn2c(=O)[nH]c3ccccc3c2=O)cc1)N1CCN(c2ccc(Cl)cc2)CC1	100	102	100	110	100	.	.	.	.	.
Cc1cc(NC(=O)c2cccc(S(=O)(=O)N3CCCCC3)c2)no1	100	104	90	104	105	.	.	.	.	.
COc1ccccc1-c1nnc(NC(=O)c2ccc3c(c2)OCO3)s1	97	99	115	272*	124	.	.	.	.	.
C#CCOCCOCCOCCNc1nc(N2CCN(C(=O)CCCCCCCCCCNC(=O)[C@H](CCCCN)n3cc(CCO)nn3)CC2)nc(N2CCN(C(=O)CCCCCCCCCCNC(=O)[C@H](CCCN=C(N)N)n3cc(C[C@@H](C)CC)nn3)CC2)n1	71	89	75	100	201*	123	175*	90	108	112	s288c autofluor=-0.2
